Measured values from PubChem BioAssay (EPA / NIEHS).
Results filed as inconclusive are left out. The source made the active and inactive calls. Rule for the calls: active = hit-call score of the fitted dose curve at least 0.9, where 1 is the maximum; inconclusive = response in the unintended direction; inactive = score below 0.9. Where a SMILES comes first, the peptide text is derived from it. Bridges are numbered along the chain shown (N, C = ends). [ ]: non-standard residue; d: D form. The star is where a group is joined. Ileψ(thiazoline)Cys = CC[C@H](C)[C@H](N)C1=N[C@H](C(=O)*)CS1; dOrn = NCCC[C@@H](N)C(=O)O

Key:
[1] = TOX21_p53_BLA_p2_viability: Viability Assessment in the Tox21 HCT-116 p53 Agonism Beta-lactamase Assay, Phase 2 (AID 2283591);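 note: compound exposure lasted 16 h at 37 °C; actives lower the ATP signal meaning cytotoxicity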
Outline: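 HCT-116 p53-bla cells (4000/well) rested 5 h at 37C, then received compounds in DMSO (217-fold dilution) for 16 h at 37C, 5% CO2. After the CCF4 read, CellTiter-Glo was added; ATP luminescence was read after 30 min at room temperature.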

[2] = target: Cellular tumor antigen p53 (Homo sapiens) (UniProt P04637); assay: TOX21_p53_BLA_p2_ratio: Tox21 HCT-116 p53 Agonism Beta-lactamase Assay, Ratio, Phase 2 (AID 2283592)
Chain of Cellular tumor antigen p53 (Homo sapiens) (P04637 whole entry, looked up): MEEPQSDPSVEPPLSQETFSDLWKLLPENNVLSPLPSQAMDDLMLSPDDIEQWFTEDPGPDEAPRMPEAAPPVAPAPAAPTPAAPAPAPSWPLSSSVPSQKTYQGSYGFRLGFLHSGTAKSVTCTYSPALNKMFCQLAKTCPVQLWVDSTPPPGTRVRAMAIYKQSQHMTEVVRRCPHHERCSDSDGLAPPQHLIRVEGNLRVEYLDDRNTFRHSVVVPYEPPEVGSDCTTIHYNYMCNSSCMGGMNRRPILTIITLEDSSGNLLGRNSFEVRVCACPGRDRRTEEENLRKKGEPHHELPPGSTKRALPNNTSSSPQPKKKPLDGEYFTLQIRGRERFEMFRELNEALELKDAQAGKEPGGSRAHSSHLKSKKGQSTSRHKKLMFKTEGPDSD
Outline: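 HCT-116 cells with p53-responsive beta-lactamase reporter, 4000 cells/well, preincubated 5 h, then compound in DMSO (217-fold dilution) for 16 h at 37C. CCF4-AM substrate 2 h at room temperature; 460/530 nm emission ratio fitted upward versus DMSO.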

[3] = TOX21_p53_BLA_p3_viability: Viability Assessment in the Tox21 HCT-116 p53 Agonism Beta-lactamase Assay, Phase 3 (AID 2283593);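 note: cells exposed to compound for 16 h before reading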
Outline: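 HCT-116 cells (4000/well) rested 5 h at 37C, then got DMSO compounds by pin tool (217-fold dilution) for 16 h at 37C, 5% CO2. After the bla read, CellTiter-Glo was added and luminescence read at 30 min, room temperature.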

[4] = target: Cellular tumor antigen p53 (Homo sapiens) (UniProt P04637); assay: TOX21_p53_BLA_p3_ratio: Tox21 HCT-116 p53 Agonism Beta-lactamase Assay, Ratio, Phase 3 (AID 2283596)
Outline: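 HCT116 p53-bla cells (4000/well) given compound in DMSO (217-fold dilution) after 5 h, incubated 16 h at 37C. CCF4-AM substrate 2 h at room temperature; 460/530 nm emission ratio, gain fitted against DMSO.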

[5] = TOX21_p53_BLA_p4_viability: Viability Assessment in the Tox21 HCT-116 p53 Agonism Beta-lactamase Assay, Phase 4 (AID 2283597);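 note: hits lower the luminescence signal meaning cytotoxicity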
Outline: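 HCT-116 p53-bla cells, 4000/well, dosed after 5 h attachment and incubated 16 h at 37 °C, 5% CO2. Viability from CellTiter-Glo ATP luminescence after 30 min at room temperature, taken after the beta-lactamase read; loss of signal indicates cytotoxicity.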

[6] = target: Cellular tumor antigen p53 (Homo sapiens) (UniProt P04637); assay: TOX21_p53_BLA_p5_ratio: Tox21 HCT-116 p53 Agonism Beta-lactamase Assay, Ratio, Phase 5 (AID 2283599)
Outline: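 HCT-116 cells carrying a p53-inducible beta-lactamase reporter were seeded at 4000 cells/well and dosed after 5 h with compound in DMSO (217-fold dilution). After 16 h at 37C, CCF4-AM substrate was added for 2 h, and the 460/530 nm emission ratio was scored as gain-of-signal versus DMSO.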

[7] = TOX21_p53_BLA_p5_viability: Viability Assessment in the Tox21 HCT-116 p53 Agonism Beta-lactamase Assay, Phase 5 (AID 2283600)
Outline: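 HCT-116 p53 beta-lactamase reporter cells, 4000/well, were exposed to compound (pin transfer, 217-fold dilution) for 16 hours at 37C. Cellular ATP was read by CellTiter-Glo luminescence after 30 min at room temperature.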

[8] = target: Cellular tumor antigen p53 (Homo sapiens) (UniProt P04637); assay: TOX21_p53_BLA_p4_ratio: Tox21 HCT-116 p53 Agonism Beta-lactamase Assay, Ratio, Phase 4 (AID 2283601)
Outline: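 HCT116 cells carrying an inducible beta-lactamase reporter were plated at 4000 cells/well, rested 5 h, then exposed to compounds in DMSO (217-fold dilution) for 16 h at 37C. CCF4-AM substrate was loaded 2 h at room temperature; 460/530 nm emission ratio scored gain-of-signal versus DMSO.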

SMILES	outcome [1]	outcome [2]	outcome [3]	outcome [4]	outcome [5]	outcome [6]	outcome [7]	outcome [8]	AC50 [1]	AC50 [2]	AC50 [3]	AC50 [4]	AC50 [5]	AC50 [6]	AC50 [7]	AC50 [8]
CCn1cc(C(=O)O)c(=O)c2cc(F)c(N3CCNC(C)C3)c(F)c21 (configuration not stated)	inactive	inactive	inactive	inactive	inactive	inactive	inactive	inactive								
CC(C)=CCC1C(=O)N(c2ccccc2)N(c2ccccc2)C1=O								inactive	32.6 µM (active)	7.19 µM (active)	34.3 µM (active)	10.2 µM (active)	33.5 µM (active)	7.67 µM (active)	42.1 µM (active)	
N=C1N=C(N)c2cc3ccccc3cc21									23.6 µM (active)	11.6 µM (active)	38.5 µM (active)	18.5 µM (active)	21 µM (active)	15 µM (active)	27.4 µM (active)	19.8 µM (active)
CC(C)=CCOc1ccc(/C=C/C(=O)c2ccc(OCC=C(C)C)cc2OCC(=O)O)cc1							inactive		8 µM (active)	6.92 µM (active)	14.9 µM (active)	13.8 µM (active)	7.92 µM (active)	9.9 µM (active)		7.21 µM (active)
CNC[C@H](O)c1ccc(O)c(O)c1	inactive	inactive	inactive	inactive	inactive	inactive	inactive	inactive								
CC1(C)C[C@@H]1C(=O)N/C(=C\CCCCSC[C@H](N)C(=O)O)C(=O)O	inactive	inactive	inactive	inactive	inactive	inactive	inactive	inactive								
CNCC[C@H](Oc1cccc2ccccc12)c1cccs1			inactive	inactive		inactive	inactive		35.4 µM (active)	43.5 µM (active)			35.4 µM (active)			43.7 µM (active)
COc1ccccc1N1CCN(CC(O)COc2cccc3ccccc23)CC1 (configuration not stated)	inactive	inactive	inactive	inactive		inactive	inactive	inactive					23 µM (active)			
O=C(O)c1cc(O)c(O)c(O)c1	inactive	inactive	inactive	inactive	inactive	inactive	inactive	inactive								
C=C1/C(=C\C=C2/CCC[C@]3(C)[C@@H]([C@H](C)CCCC(C)C)CC[C@@H]23)C[C@@H](O)C[C@@H]1O	inactive				inactive	inactive	inactive	inactive		20.7 µM (active)	37.1 µM (active)	40 µM (active)				
O=C1C=CC(=O)N1	inactive						inactive			73.5 µM (active)	69.8 µM (active)	70.8 µM (active)	79.4 µM (active)	82.4 µM (active)		70.3 µM (active)
O=C1C(=O)c2ccccc2C(O)=C1C1CCC(c2ccc(Cl)cc2)CC1 (configuration not stated)	inactive		inactive		inactive		inactive	inactive		10.3 µM (active)		1.61 µM (active)		10.3 µM (active)		
CCOc1cc(-c2nccc3cc(OC)c(OC)cc23)cc(OCC)c1OCC	inactive	inactive	inactive	inactive	inactive	inactive	inactive	inactive								
CSc1ccc(/C=C2/C(C)=C(CC(=O)O)c3cc(F)ccc32)cc1		inactive		inactive				inactive	22.4 µM (active)		41.1 µM (active)		23.1 µM (active)	19.7 µM (active)	36.4 µM (active)	
CCCN1C[C@H](CSC)C[C@@H]2c3cccc4[nH]cc(c34)C[C@H]21	inactive	inactive	inactive	inactive	inactive	inactive	inactive	inactive								
CC[C@@]1(O)C(=O)OCc2c1cc1n(c2=O)Cc2cc3c([N+](=O)[O-])cccc3nc2-1	inactive						inactive			0.124 µM (active)	0.685 µM (active)	0.172 µM (active)	0.654 µM (active)	0.166 µM (active)		0.166 µM (active)
CC[C@H](C)[C@H](N)C1=N[C@H](C(=O)N[C@@H](CC(C)C)C(=O)N[C@H](CCC(=O)O)C(=O)N[C@H](C(=O)N[C@H]2CCCCNC(=O)[C@H](CC(N)=O)NC(=O)[C@@H](CC(=O)O)NC(=O)[C@H](Cc3cnc[nH]3)NC(=O)[C@@H](Cc3ccccc3)NC(=O)[C@H]([C@@H](C)CC)NC(=O)[C@@H](CCCN)NC2=O)[C@@H](C)CC)CS1 ({Ileψ(thiazoline)Cys}-L[dE]IK[dOrn]I[dF]H[dD]N; lactam 4-C)	inactive	inactive	inactive	inactive	inactive	inactive	inactive	inactive								
CC(=C(CCO)SSC(CCO)=C(C)N(C=O)Cc1cnc(C)nc1N)N(C=O)Cc1cnc(C)nc1N	inactive	inactive	inactive	inactive	inactive	inactive	inactive	inactive								
COc1c(C)c2c(c(O)c1C/C=C(\C)CCC(=O)O)C(=O)OC2	inactive		inactive				inactive			0.0608 µM (active)		0.102 µM (active)	0.224 µM (active)	0.127 µM (active)		0.091 µM (active)
